Reference: PubChem BioAssay (NCATS)
Results filed as inconclusive are left out. Activity calls are given as the source filed them. Calls follow the shape of the dose curve; as a rule, active = well fitted curve in the direction sought with a large enough effect; inconclusive = small, poorly fitted or top-dose-only effect, or another doubt; inactive = no such curve, though single readings can be large; an effect the other way counts as inactive or inconclusive.

Columns and labels:
[1] = Quantitative High-Throughput drug screen in 47 multiple myeloma cell lines against the NCATS MIPE library collection: KHM11_PLB cell viability assay (AID 1918962); also: nearly all actives have a fitted effect of over 35% in size
In short: (§1)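 Viability readout: CellTiter-Glo luminescence following 5 min room-temperature incubation with reagent. Prior exposure: 48 h, 37C, humidified 5% CO2, 500 cells per well.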

[2] = Quantitative High-Throughput drug screen in 47 multiple myeloma cell lines against the NCATS MIPE library collection: JIM3_ECACC cell viability assay (AID 1918963; also: nearly all actives have a fitted effect of over 35% in size)
In short: as §1

[3] = Quantitative High-Throughput drug screen in 47 multiple myeloma cell lines against the NCATS MIPE library collection: JIM1_ECACC cell viability assay (AID 1918964)
In short: (§2)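 We plated 500 myeloma cells per well, pinned in MIPE 4.0 compounds, and incubated for 48 hours at 37C. ATP was then quantified with CellTiter-Glo, with DMSO and media-only wells defining 100% and 0%.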

[4] = Quantitative High-Throughput drug screen in 47 multiple myeloma cell lines against the NCATS MIPE library collection: INA6_PLB cell viability assay (AID 1918965; also: nearly all actives have a fitted effect of over 55% in size)
In short: (§3)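 Approved and investigational drugs from MIPE 4.0 were added by pin tool to 500 cells per well. After 48 hours at 37C, ATP-based CellTiter-Glo luminescence indicated remaining viability.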

[5] = Quantitative High-Throughput drug screen in 47 multiple myeloma cell lines against the NCATS MIPE library collection: JJN3_DSMZ cell viability assay (AID 1918966; also: nearly all actives have a fitted effect of over 50% in size)
In short: as §2

[6] = Quantitative High-Throughput drug screen in 47 multiple myeloma cell lines against the NCATS MIPE library collection: H1112_PLB cell viability assay (AID 1918967; also: nearly all actives have a fitted effect of over 30% in size)
In short: as §2

[7] = Quantitative High-Throughput drug screen in 47 multiple myeloma cell lines against the NCATS MIPE library collection: Karpas25_ECACC cell viability assay (AID 1918968; also: nearly all actives have a fitted effect of over 35% in size)
In short: as §2

[8] = Quantitative High-Throughput drug screen in 47 multiple myeloma cell lines against the NCATS MIPE library collection: KMS27_JCRB cell viability assay (AID 1918970); also: nearly all actives have a fitted effect of over 30% in size
In short: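 Viability inhibition screen, 48 h compound exposure, luminescent ATP read-out.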

[9] = Quantitative High-Throughput drug screen in 47 multiple myeloma cell lines against the NCATS MIPE library collection: KMS12BM_JCRB cell viability assay (AID 1918971); also: nearly all actives have a fitted effect of over 35% in size
In short: (§4)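 CellTiter-Glo luminescence (ATP) after 48 h compound exposure, 37C/5% CO2; 500 cells/well; MIPE 4.0 approved/investigational drugs pinned in; DMSO = 100%, media only = 0% viability.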

[10] = Quantitative High-Throughput drug screen in 47 multiple myeloma cell lines against the NCATS MIPE library collection: KMS12PE_JCRB cell viability assay (AID 1918972); also: nearly all actives have a fitted effect of over 30% in size
In short: as §3

[11] = Quantitative High-Throughput drug screen in 47 multiple myeloma cell lines against the NCATS MIPE library collection: KMS20_JCRB cell viability assay (AID 1918973); also: nearly all actives have a fitted effect of over 45% in size
In short: as §2

[12] = Quantitative High-Throughput drug screen in 47 multiple myeloma cell lines against the NCATS MIPE library collection: KMS26_JCRB cell viability assay (AID 1918975); also: nearly all actives have a fitted effect of over 45% in size
In short: as §4

[13] = Quantitative High-Throughput drug screen in 47 multiple myeloma cell lines against the NCATS MIPE library collection: MMM1_PLB cell viability assay (AID 1918976); also: nearly all actives have a fitted effect of over 35% in size
In short: (§5)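 MIPE 4.0 approved/investigational drugs; 500 cells/well; 48 h 37 °C humidified 5% CO2; CTG luminescence readout; DMSO = 100%, media = 0% viability.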

[14] = Quantitative High-Throughput drug screen in 47 multiple myeloma cell lines against the NCATS MIPE library collection: MOLP8_DSMZ cell viability assay (AID 1918977); also: nearly all actives have a fitted effect of over 45% in size
In short: as §5

[15] = Quantitative High-Throughput drug screen in 47 multiple myeloma cell lines against the NCATS MIPE library collection: NCIH929_DSMZ cell viability assay (AID 1918978); also: nearly all actives have a fitted effect of over 35% in size
In short: as §5

[16] = Quantitative High-Throughput drug screen in 47 multiple myeloma cell lines against the NCATS MIPE library collection: OCIMY1_PLB cell viability assay (AID 1918979); also: nearly all actives have a fitted effect of over 35% in size
In short: as §5

[17] = Quantitative High-Throughput drug screen in 47 multiple myeloma cell lines against the NCATS MIPE library collection: MM1S_ATCC cell viability assay (AID 1918980); also: nearly all actives have a fitted effect of over 45% in size
In short: as §5

[18] = Quantitative High-Throughput drug screen in 47 multiple myeloma cell lines against the NCATS MIPE library collection: MM1R_ATCC cell viability assay (AID 1918981); also: nearly all actives have a fitted effect of over 35% in size
In short: as §5

[19] = Quantitative High-Throughput drug screen in 47 multiple myeloma cell lines against the NCATS MIPE library collection: LP1_DSMZ cell viability assay (AID 1918982); also: nearly all actives have a fitted effect of over 35% in size
In short: as §5

[20] = Quantitative High-Throughput drug screen in 47 multiple myeloma cell lines against the NCATS MIPE library collection: KMS21BM_JCRB cell viability assay (AID 1918974); settings: ATP luminescence, 48 h; viability: at 45.8 µM (top of the series) unless noted
In short: as §2

Measured: Potency
Potency is read from the fitted curve at half-maximal effect.

C1=CCOCc2cc(ccc2OCCN2CCCC2)Nc2nccc(n2)-c2cccc(c2)OCC1
active: [1] 1660 nM | [2] 2640 nM | [3] 743 nM | [4] 1480 nM | [5] 4180 nM | [6] 5260 nM | [7] 1660 nM | [8] 1480 nM | [9] 7430 nM | [10] 2640 nM | [11] 2350 nM | [12] 4180 nM | [13] 3320 nM | [14] 2090 nM | [15] 2350 nM | [16] 5900 nM | [17] 2640 nM | [18] 2640 nM | [19] 2640 nM

CC(=O)Nc1nc(C)c(-c2ccc(Cl)c(S(=O)(=O)NCCO)c2)s1
active: [1] 935 nM | [2] 4690 nM | [3] 1180 nM | [4] 1050 nM | [5] 18700 nM | [6] 1480 nM | [7] 1180 nM | [8] 1320 nM | [10] 5260 nM | [11] 1180 nM | [20] 1660 nM | [12] 7430 nM | [13] 5900 nM | [14] 9350 nM | [15] 833 nM | [16] 11800 nM | [17] 1480 nM | [18] 7430 nM | [19] 3320 nM

CCN(CC)CCNC(=O)c1ccc2nc(-c3ccccc3)c(-c3ccc(CN4CCC(n5c(=O)[nH]c6ccccc65)CC4)cc3)nc2c1
active: [1] 332 nM | [2] 935 nM | [3] 833 nM | [4] 296 nM | [5] 20900 nM | [6] 833 nM | [7] 332 nM | [8] 418 nM | [9] 16600 nM | [10] 833 nM | [11] 296 nM | [20] 1180 nM | [12] 14800 nM | [13] 26400 nM | [14] 16600 nM | [15] 743 nM | [16] 20900 nM | [17] 8330 nM | [18] 20900 nM | [19] 18700 nM

Cn1cc(-c2[nH]c3cc(NC(=O)[C@H](N)C4CCCCC4)cc4c3c2C=NNC4=O)cn1
active: [1] 1480 nM | [2] 5260 nM | [3] 296 nM | [4] 209 nM | [5] 662 nM | [6] 935 nM | [7] 935 nM | [8] 148 nM | [10] 1180 nM | [11] 935 nM | [20] 166 nM | [12] 8330 nM | [13] 1320 nM | [14] 526 nM | [15] 1320 nM | [17] 1180 nM | [18] 1050 nM

Cc1cc(Nc2ncnc3ccc(-c4ccc(CNCCS(C)(=O)=O)o4)cc23)ccc1Oc1ccn2ncnc2c1
active: [1] 6620 nM | [2] 9350 nM | [3] 5260 nM | [4] 1870 nM | [5] 18700 nM | [6] 6620 nM | [8] 2640 nM | [9] 18700 nM | [10] 5260 nM | [11] 2090 nM | [12] 26400 nM | [13] 3320 nM | [14] 20900 nM | [15] 4180 nM | [17] 5900 nM | [18] 20900 nM | [19] 7430 nM

C#Cc1cccc(Nc2ncnc3cc(OC)c(OCCCCCCC(=O)NO)cc23)c1
active: [1] 372 nM | [2] 2350 nM | [3] 66.2 nM | [4] 16.6 nM | [5] 132 nM | [6] 296 nM | [7] 52.6 nM | [8] 74.3 nM | [9] 66.2 nM | [10] 148 nM | [11] 83.3 nM | [12] 105 nM | [13] 418 nM | [14] 166 nM | [15] 93.5 nM | [16] 1050 nM | [17] 23.5 nM | [18] 166 nM | [19] 743 nM

CNc1nccc(-c2cccnc2Oc2cc(C(=O)Nc3cccc(C(F)(F)F)c3)ccc2C)n1
active: [1] 1050 nM | [2] 18700 nM | [3] 8330 nM | [4] 4180 nM | [5] 18700 nM | [6] 14800 nM | [7] 8330 nM | [8] 7430 nM | [10] 10500 nM | [11] 9350 nM | [13] 18700 nM | [15] 5260 nM | [17] 18700 nM | [18] 20900 nM | [19] 23500 nM

CNC(=O)c1cc(Oc2ccc(NC(=O)Nc3cc(C(C)(C)C)nn3-c3ccc4ncccc4c3)c(F)c2)ccn1
active: [1] 2640 nM | [2] 3320 nM | [3] 7430 nM | [4] 3320 nM | [5] 2960 nM | [6] 4180 nM | [7] 6620 nM | [8] 23500 nM | [9] 5900 nM | [10] 16600 nM | [11] 5900 nM | [20] 4180 nM | [12] 9350 nM | [13] 14800 nM | [14] 4180 nM | [15] 4690 nM | [16] 16600 nM | [17] 11800 nM | [18] 7430 nM | [19] 10500 nM
